# Screen size: about 5,500 compounds; about 2,000 (36%) were called active. Not shown: some 18% with an inconclusive outcome. This is one part of the list. Values without a mark were called inactive. Cut-off read from the data, not from the text of the source: active = normalized growth mostly below about 0.91 (no sharp cut-off); inconclusive = no clear call, values can overlap the other calls; inactive = mostly above about 0.92.
# Assay: chemical genetic growth profiling, strain panel (AID 1159580);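 note: tested at 20 µM; growth read once vehicle control cultures reached saturation at 30 °C; 1 = growth at the plate median or of vehicle wells; lower values mean less growth of the strain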
# Details: growth OD
# [1] = S. cerevisiae deletion strains, locus YDL101C, strain DUN1, active compounds read low
# [2] = S. cerevisiae deletion strains, locus YHR030C, strain SLT2, active compounds read low
structure (smiles),measurement,setting,value
CCSc1nnc(N)s1,normalized growth,"S. cerevisiae deletion strains, locus YAL013W, strain DEP1, active compounds read low",1.02
same,normalized growth,"S. cerevisiae deletion strains, locus YBR229C, strain ROT2, active compounds read low",1.01
same,normalized growth,[1],1.01
same,normalized growth,"S. cerevisiae deletion strains, locus YDL134C, strain PPH21, active compounds read low",1.01
same,normalized growth,"S. cerevisiae deletion strains, locus YDR150W, strain NUM1, active compounds read low",1
same,normalized growth,"S. cerevisiae deletion strains, locus YEL061C, strain CIN8, active compounds read low",0.996
same,normalized growth,"S. cerevisiae deletion strains, locus YGR078C, strain PAC10, active compounds read low",1.01
same,normalized growth,[2],1.05
same,normalized growth,"S. cerevisiae deletion strains, locus YHR087W, strain rtc3, active compounds read low",1.01
same,normalized growth,"S. cerevisiae deletion strains, locus YJL187C, strain SWE1, active compounds read low",1.01
same,normalized growth,"S. cerevisiae deletion strains, locus YJR043C, strain POL32, active compounds read low",1
same,normalized growth,"S. cerevisiae deletion strains, locus YJR075W, strain HOC1, active compounds read low",0.994
same,normalized growth,"S. cerevisiae deletion strains, locus YLR039C, strain RIC1, active compounds read low",1.01
same,normalized growth,"S. cerevisiae deletion strains, locus YLR058C, strain SHM2 (second series), active compounds read low",1.01
same,normalized growth,"S. cerevisiae deletion strains, locus YLR085C, strain ARP6, active compounds read low",0.999
same,normalized growth,"S. cerevisiae deletion strains, locus YLR262C, strain YPT6, active compounds read low",1.05
same,normalized growth,"S. cerevisiae deletion strains, locus YML094W, strain GIM5, active compounds read low",0.995
same,normalized growth,"S. cerevisiae deletion strains, locus YMR219W, strain ESC1, active compounds read low",1.01
same,normalized growth,"S. cerevisiae deletion strains, locus YMR263W, strain SAP30, active compounds read low",1
same,normalized growth,"S. cerevisiae deletion strains, locus YMR307W, strain GAS1, active compounds read low",0.981
same,normalized growth,"S. cerevisiae deletion strains, locus YNL128W, strain TEP1, active compounds read low",1.01
same,normalized growth,"S. cerevisiae deletion strains, locus YNL153C, strain GIM3, active compounds read low",0.997
same,normalized growth,"S. cerevisiae deletion strains, locus YNL298W, strain CLA4 (second series), active compounds read low",0.995
same,normalized growth,"S. cerevisiae deletion strains, locus YNL322C, strain KRE1, active compounds read low",1.02
same,normalized growth,"S. cerevisiae deletion strains, locus YNR030W, strain Alg12, active compounds read low",1.01
same,normalized growth,"S. cerevisiae deletion strains, locus YPL055C, strain LGE1, active compounds read low",0.997
same,normalized growth,"S. cerevisiae deletion strains, locus YPL241C, strain CIN2, active compounds read low",1.01
same,normalized growth,"S. cerevisiae deletion strains, locus YPR135W, strain CTF4, active compounds read low",1.11
same,normalized growth,"S. cerevisiae strains, strain wild type, active compounds read low",1.01
N#CC(C#N)=C/C=C(/Sc1ccc(F)c(Cl)c1)c1ccc(Cl)cc1,normalized growth,"S. cerevisiae deletion strains, locus YAR019C, strain CDC15, active compounds read low",0.937
same,normalized growth,"S. cerevisiae deletion strains, locus YBL105C, strain PKC1, active compounds read low",0.948
same,normalized growth,"S. cerevisiae deletion strains, locus YBR135W, strain CKS1, active compounds read low",0.943
same,normalized growth,"S. cerevisiae deletion strains, locus YBR136W, strain MEC1, active compounds read low",0.949
same,normalized growth,"S. cerevisiae deletion strains, locus YBR160W, strain CDC28, active compounds read low",0.958
same,normalized growth,"S. cerevisiae deletion strains, locus YDL017W, strain CDC7, active compounds read low",0.961
same,normalized growth,"S. cerevisiae deletion strains, locus YDL028C, strain MPS1, active compounds read low",0.949
same,normalized growth,[1],0.961
same,normalized growth,"S. cerevisiae deletion strains, locus YDL108W, strain KIN28, active compounds read low",0.947
same,normalized growth,"S. cerevisiae deletion strains, locus YDL132W, strain cdc53, active compounds read low",0.942
same,normalized growth,"S. cerevisiae deletion strains, locus YDL214C, strain PRR2, active compounds read low",0.891
same,normalized growth,"S. cerevisiae deletion strains, locus YDR052C, strain DBF4, active compounds read low",0.956
same,normalized growth,"S. cerevisiae deletion strains, locus YDR054C, strain cdc34, active compounds read low",0.943
same,normalized growth,"S. cerevisiae deletion strains, locus YDR226W, strain ADK1, active compounds read low",0.964
same,normalized growth,"S. cerevisiae deletion strains, locus YDR477W, strain SNF1, active compounds read low",0.839
same,normalized growth,"S. cerevisiae deletion strains, locus YER123W, strain YCK3, active compounds read low",0.822
same,normalized growth,"S. cerevisiae deletion strains, locus YER133W, strain GLC7, active compounds read low",0.872
same,normalized growth,"S. cerevisiae deletion strains, locus YFL009W, strain cdc4, active compounds read low",0.943
same,normalized growth,"S. cerevisiae deletion strains, locus YFL029C, strain CAK1, active compounds read low",0.951
same,normalized growth,"S. cerevisiae deletion strains, locus YFR003C, strain YPI1, active compounds read low",0.951
same,normalized growth,"S. cerevisiae deletion strains, locus YFR019W, strain FAB1, active compounds read low",0.95
same,normalized growth,"S. cerevisiae deletion strains, locus YFR028C, strain CDC14, active compounds read low",0.949
same,normalized growth,"S. cerevisiae deletion strains, locus YGR040W, strain KSS1, active compounds read low",0.823
same,normalized growth,"S. cerevisiae deletion strains, locus YGR052W, strain FMP48, active compounds read low",0.81
same,normalized growth,"S. cerevisiae deletion strains, locus YGR092W, strain DBF2, active compounds read low",0.759
same,normalized growth,[2],0.741 (active)
same,normalized growth,"S. cerevisiae deletion strains, locus YHR079C, strain IRE1, active compounds read low",0.806
same,normalized growth,"S. cerevisiae deletion strains, locus YHR082C, strain KSP1, active compounds read low",0.839
same,normalized growth,"S. cerevisiae deletion strains, locus YHR205W, strain SCH9, active compounds read low",0.608
same,normalized growth,"S. cerevisiae deletion strains, locus YIL147C, strain SLN1, active compounds read low",0.951
same,normalized growth,"S. cerevisiae deletion strains, locus YJL095W, strain BCK1, active compounds read low",0.69
same,normalized growth,"S. cerevisiae deletion strains, locus YJL128C, strain PBS2, active compounds read low",0.896
same,normalized growth,"S. cerevisiae deletion strains, locus YJL157C, strain FAR1, active compounds read low",0.892
same,normalized growth,"S. cerevisiae deletion strains, locus YJR016C, strain ILV3, active compounds read low",0.937
same,normalized growth,"S. cerevisiae deletion strains, locus YJR066W, strain TOR1 (second series), active compounds read low",0.748
same,normalized growth,"S. cerevisiae deletion strains, locus YJR066W, strain TOR1, active compounds read low",0.781
same,normalized growth,"S. cerevisiae deletion strains, locus YKL048C, strain ELM1, active compounds read low",0.932
same,normalized growth,"S. cerevisiae deletion strains, locus YKL067W, strain YNK1, active compounds read low",0.888
same,normalized growth,"S. cerevisiae deletion strains, locus YKL101W, strain HSL1, active compounds read low",0.834
same,normalized growth,"S. cerevisiae deletion strains, locus YKL193C, strain SDS22, active compounds read low",0.947
same,normalized growth,"S. cerevisiae deletion strains, locus YKL203C, strain TOR2, active compounds read low",0.87
same,normalized growth,"S. cerevisiae deletion strains, locus YLR113W, strain HOG1, active compounds read low",0.632 (active)
same,normalized growth,"S. cerevisiae deletion strains, locus YLR133W, strain CKI1, active compounds read low",0.906
same,normalized growth,"S. cerevisiae deletion strains, locus YLR403W, strain SFP1, active compounds read low",0.753
same,normalized growth,"S. cerevisiae deletion strains, locus YML070W, strain DAK1, active compounds read low",0.855
same,normalized growth,"S. cerevisiae deletion strains, locus YMR001C, strain CDC5, active compounds read low",0.944
same,normalized growth,"S. cerevisiae deletion strains, locus YMR205C, strain PFK2 (second series), active compounds read low",0.89
same,normalized growth,"S. cerevisiae deletion strains, locus YMR277W, strain FCP1, active compounds read low",0.941
same,normalized growth,"S. cerevisiae deletion strains, locus YNL006W, strain LST8, active compounds read low",0.976
same,normalized growth,"S. cerevisiae deletion strains, locus YNL020C, strain ARK1, active compounds read low",0.884
same,normalized growth,"S. cerevisiae deletion strains, locus YNL161W, strain CBK1, active compounds read low",0.96
same,normalized growth,"S. cerevisiae deletion strains, locus YNL183C, strain NPR1, active compounds read low",0.749
same,normalized growth,"S. cerevisiae deletion strains, locus YNL207W, strain RIO2, active compounds read low",0.938
same,normalized growth,"S. cerevisiae deletion strains, locus YNL222W, strain SSU72, active compounds read low",0.955
same,normalized growth,"S. cerevisiae deletion strains, locus YNL307C, strain MCK1 (second series), active compounds read low",0.711
same,normalized growth,"S. cerevisiae deletion strains, locus YOL078W, strain AVO1, active compounds read low",0.94
same,normalized growth,"S. cerevisiae deletion strains, locus YOL136C, strain PFK27, active compounds read low",0.879
same,normalized growth,"S. cerevisiae deletion strains, locus YOR061W, strain CKA2, active compounds read low",0.827
same,normalized growth,"S. cerevisiae deletion strains, locus YOR119C, strain RIO1, active compounds read low",0.876
same,normalized growth,"S. cerevisiae deletion strains, locus YOR231W, strain MKK1, active compounds read low",0.781
same,normalized growth,"S. cerevisiae deletion strains, locus YOR329C, strain SCD5, active compounds read low",0.956
same,normalized growth,"S. cerevisiae deletion strains, locus YPL031C, strain PHO85, active compounds read low",0.758
same,normalized growth,"S. cerevisiae deletion strains, locus YPL153C, strain RAD53, active compounds read low",0.856
same,normalized growth,"S. cerevisiae deletion strains, locus YPL204W, strain HRR25, active compounds read low",0.856
same,normalized growth,"S. cerevisiae deletion strains, locus YPL209C, strain IPL1, active compounds read low",0.954
same,normalized growth,"S. cerevisiae deletion strains, locus YPL256C, strain CLN2, active compounds read low",0.877
same,normalized growth,"S. cerevisiae deletion strains, locus YPR025C, strain CCL1, active compounds read low",0.956
same,normalized growth,"S. cerevisiae deletion strains, locus YPR106W, strain ISR1, active compounds read low",0.957
same,normalized growth,"S. cerevisiae deletion strains, locus YPR111W, strain DBF20, active compounds read low",0.944
same,normalized growth,"S. cerevisiae deletion strains, strain NNK1, active compounds read low",0.946
same,normalized growth,"S. cerevisiae deletion strains, strain TSCII, active compounds read low",0.945
